Consider 40 sequences from the supplement of paper PMC6555819.

The subject of the first experiment is PXR homodimer (NR concentration 270 nM). Put plainly: PBM binding z-score (relative to random genomic background probes); higher = stronger binding; sequences stand for … in GC…GCGATTGACAGCGTAGAATGAAGG
Summed up: (§1)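 On custom Agilent 4×180K arrays, double-stranded probes with 34-nt variable regions carried direct-repeat seeds, single-nucleotide variants, half-site ablations or random human genomic background. Ligand-free nuclear receptor dimers were applied for 1 h, and binding was read with antibodies against each partner (one per run). Binding z-scores come from regression-normalized fluorescence, with the random background probes as reference.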
In turn, CTACCAAGGTGAACAAGGTCGCTGATTACTATTC showed a PBM binding z-score of 0.349.
The sequence CTTAGCAGGCCAGGGTCACTCAAGCATTTCGCTT gave a PBM binding z-score of -0.227.
Sequence CCTACTGAGCCATTCAGAGGTCATTGATCATATG displayed a PBM binding z-score of 3.63.
Sequence GGAAAGAGGGCAAGTTGATAGCAGAGTTTGATGG returned a PBM binding z-score of 1.23.
In turn, ATCTCTAGGTAACAAGTTCAGTGGAAGAGAGGAC came in with a PBM binding z-score of 1.48.
Regarding TCTCGGCGGACACGAAAGGTCAGAGCTCGACATC, the PBM binding z-score is -0.247.
On the same count and under the same terms, next, CCTTACTGGTCACTGACAGGTTATAGCATTTGGA: 0.48; CGACCAAGGTCAGCAGGTCAGTGAAAGCGACGTG: -0.228.
In turn, TCTTGTAGATCAACAGAGGTTAAGAAAGTGCGCT gave a PBM binding z-score of 0.45.
CCTAGTTGGTCAAGGTCACACTCGCTATAGGTAC came in with a PBM binding z-score of 2.21.
Turning to CAAACTAGGTCAAGAGATCAAAGTCCGCTTCCCG, the PBM binding z-score was found to be 0.0869.
With CTACTAAGGTGAACAAGGTCGTTGATTACTATTC, the PBM binding z-score was found to be 2.35.
Turning to CGTCCAAGGTCAAGGCCAGTGAAAGAGACTCGAA, the PBM binding z-score was 0.449.
ATCTCTGGGTAAGACTCAGTTCAGTGAAGAACGC had a PBM binding z-score of 1.54.
GCTAGTTGGTCAGTAAAAGGACACACACCGGTCG: the PBM binding z-score is 0.246.
CCGACTGGGCCAAAAAGGTCATTGATGCCGATAA yielded a PBM binding z-score of 1.95.
The sequence TAGCCTAGGTCATTCAGGGGCCAGGATAGAAAGC came in with a PBM binding z-score of -0.068.
In turn, GCGACTGGGGCAGCAGCAGGTTACCATAACTTAA registered a PBM binding z-score of -0.939.

The subject of a further experiment is RARa:RXR (NR concentration 270 nM, RXRa partner concentration 90 nM). The description is as above. The procedure, abridged: as §1
Consider CCCACTGGGGCATAAGGTTACCATAAGCCAGCCC, for which the PBM binding z-score came out at 1.07.
The sequence GCTTACGGGTCAAACGTTATAGCATGAATAGAAT displayed a PBM binding z-score of 4.41.
With TCTCGGATGACACGAAGGTCAGAGCTTTCCAGAG, the PBM binding z-score was 2.3.
ATCTCTAGGTAAAATTTCAGTGAATCCCGAGGAT showed a PBM binding z-score of 0.0546.
CATACAGGGTCAGCTAGGCGAGAGTAGGGACGGC: the PBM binding z-score was determined as 3.05.
Same read-out and setting: next, GAAACGAGGGCAAGTTGATAGCAGAGTTTGATGG: 0.741; GCATATAGGTAATACAAGGTGAAAATCCGATTGT: 1.85.
Still for that read-out and setting: next, CCTAGTTGGTCAGGAGGTCAGACACCGGATATGA: 3.13.
Regarding CCTTACGGCTCACGAGGTTATAGCACGACGAGCG, the PBM binding z-score turned out to be 0.918.
On to CCTCGGAGGAGAACAGGAGGTCAGAGCTGCCAGA, for which the PBM binding z-score was 2.19.
The sequence TAGCCTTGGTCATGCGGGCCAGTATAGTGTCGGC gave a PBM binding z-score of -0.757.
Still for that read-out and setting: next, AGAATGAGTTTACCAAAGATCAGGGAAACGCTTG: -0.198; ACTCGGAGGACAAAGGTCTGAGCTACGCCAGTGA: -0.531.
With TTACCAAGGGGAAAGGTCGTTGATGCACGCCTTG, the PBM binding z-score came to 2.73.
On the same count and under the same terms, then CCTACTGGGCCACGAATGGTCATTGATTCAGTGA, with -0.385.
On the same count and under the same terms, next, CGTCAAAGTTCAACTAAGGAAACGTAAAGCACGC: 4.48; TCTTGTAGATCAAGGAGGTTAAGAAAGCCTGAGT: 0.789; AATACAGGGTCACTAGGACAGAGTAGGTACGAAT: 4.21.
In turn, GTTCGGAGGACAAGGTCAGAGCTTTGTCCGTAGA gave a PBM binding z-score of 2.17.
For TGAATGAGGTTAAAGATCAGGTAACGTGGCGTCG, the PBM binding z-score amounted to 3.18.
The sequence AATACAGGGTCACTAGGCCAGATTAGGTACGAAT had a PBM binding z-score of 4.17.
Sequence GCAGACAGGTGTAACGCAGGTAACTCAGGGTGGC yielded a PBM binding z-score of -0.502.
As to CTACCAAGGTGAACAAGGTCGCTGATTACTATTC, the PBM binding z-score turned out to be 1.89.
CTTAGCAGGCCAGGGTCACTCAAGCATTTCGCTT had a PBM binding z-score of 3.2.
Take CCTACTGAGCCATTCAGAGGTCATTGATCATATG: the PBM binding z-score is 4.44.
GGAAAGAGGGCAAGTTGATAGCAGAGTTTGATGG showed a PBM binding z-score of 0.849.
With ATCTCTAGGTAACAAGTTCAGTGGAAGAGAGGAC, the PBM binding z-score was 1.15.
On the same count and under the same terms, next, TCTCGGCGGACACGAAAGGTCAGAGCTCGACATC: 3.71; CCTTACTGGTCACTGACAGGTTATAGCATTTGGA: 0.74.
Regarding CGACCAAGGTCAGCAGGTCAGTGAAAGCGACGTG, the PBM binding z-score came to 4.62.
On the same count and under the same terms, next, TCTTGTAGATCAACAGAGGTTAAGAAAGTGCGCT: 1.95.
With CCTAGTTGGTCAAGGTCACACTCGCTATAGGTAC, the PBM binding z-score is 4.18.
The sequence CAAACTAGGTCAAGAGATCAAAGTCCGCTTCCCG had a PBM binding z-score of 2.57.
CTACTAAGGTGAACAAGGTCGTTGATTACTATTC yielded a PBM binding z-score of 3.18.
Still for that read-out and setting: then CGTCCAAGGTCAAGGCCAGTGAAAGAGACTCGAA, with 4.09; and ATCTCTGGGTAAGACTCAGTTCAGTGAAGAACGC, with 0.0495.
Sequence GCTAGTTGGTCAGTAAAAGGACACACACCGGTCG gave a PBM binding z-score of 0.153.
The same measure, in the same setting: next, CCGACTGGGCCAAAAAGGTCATTGATGCCGATAA: 4.92; TAGCCTAGGTCATTCAGGGGCCAGGATAGAAAGC: 3.5.
Same read-out and setting: then GCGACTGGGGCAGCAGCAGGTTACCATAACTTAA, with -0.19.

In the next experiment the test system is RARa homodimer (NR concentration 270 nM). Described as above. Summed up: as §1
CCCACTGGGGCATAAGGTTACCATAAGCCAGCCC gave a PBM binding z-score of -0.44.
The sequence GCTTACGGGTCAAACGTTATAGCATGAATAGAAT showed a PBM binding z-score of 0.0211.
Consider TCTCGGATGACACGAAGGTCAGAGCTTTCCAGAG, for which the PBM binding z-score was -0.214.
As to ATCTCTAGGTAAAATTTCAGTGAATCCCGAGGAT, the PBM binding z-score came out at 0.744.
For the sequence CATACAGGGTCAGCTAGGCGAGAGTAGGGACGGC, the PBM binding z-score came to 0.266.
For GAAACGAGGGCAAGTTGATAGCAGAGTTTGATGG, the PBM binding z-score was -0.324.
The sequence GCATATAGGTAATACAAGGTGAAAATCCGATTGT yielded a PBM binding z-score of 0.843.
In turn, CCTAGTTGGTCAGGAGGTCAGACACCGGATATGA displayed a PBM binding z-score of 1.66.
Sequence CCTTACGGCTCACGAGGTTATAGCACGACGAGCG showed a PBM binding z-score of 0.403.
For the sequence CCTCGGAGGAGAACAGGAGGTCAGAGCTGCCAGA, the PBM binding z-score was found to be 0.495.
TAGCCTTGGTCATGCGGGCCAGTATAGTGTCGGC gave a PBM binding z-score of -1.23.
Same read-out and setting: then AGAATGAGTTTACCAAAGATCAGGGAAACGCTTG, with -0.325.
As to ACTCGGAGGACAAAGGTCTGAGCTACGCCAGTGA, the PBM binding z-score is -0.889.
Turning to TTACCAAGGGGAAAGGTCGTTGATGCACGCCTTG, the PBM binding z-score is -0.553.
CCTACTGGGCCACGAATGGTCATTGATTCAGTGA had a PBM binding z-score of -0.616.
Same read-out and setting: next, CGTCAAAGTTCAACTAAGGAAACGTAAAGCACGC: 1.12.
The sequence TCTTGTAGATCAAGGAGGTTAAGAAAGCCTGAGT returned a PBM binding z-score of -0.0638.
Regarding AATACAGGGTCACTAGGACAGAGTAGGTACGAAT, the PBM binding z-score is 1.62.
The same measure, in the same setting: next, GTTCGGAGGACAAGGTCAGAGCTTTGTCCGTAGA: -0.913; TGAATGAGGTTAAAGATCAGGTAACGTGGCGTCG: 0.33.
On to AATACAGGGTCACTAGGCCAGATTAGGTACGAAT, for which the PBM binding z-score was 0.909.
For the sequence GCAGACAGGTGTAACGCAGGTAACTCAGGGTGGC, the PBM binding z-score is -1.69.
As for CTACCAAGGTGAACAAGGTCGCTGATTACTATTC, the PBM binding z-score is -0.144.
Same read-out and setting: next, CTTAGCAGGCCAGGGTCACTCAAGCATTTCGCTT: -0.241; CCTACTGAGCCATTCAGAGGTCATTGATCATATG: 1.71.
As for GGAAAGAGGGCAAGTTGATAGCAGAGTTTGATGG, the PBM binding z-score was 1.34.
ATCTCTAGGTAACAAGTTCAGTGGAAGAGAGGAC had a PBM binding z-score of 1.39.
In turn, TCTCGGCGGACACGAAAGGTCAGAGCTCGACATC showed a PBM binding z-score of 0.345.
The sequence CCTTACTGGTCACTGACAGGTTATAGCATTTGGA showed a PBM binding z-score of 1.52.
For CGACCAAGGTCAGCAGGTCAGTGAAAGCGACGTG, the PBM binding z-score was found to be 0.262.
As for TCTTGTAGATCAACAGAGGTTAAGAAAGTGCGCT, the PBM binding z-score came out at 0.0806.
Take CCTAGTTGGTCAAGGTCACACTCGCTATAGGTAC: the PBM binding z-score worked out at 2.57.
CAAACTAGGTCAAGAGATCAAAGTCCGCTTCCCG displayed a PBM binding z-score of 0.821.
For the sequence CTACTAAGGTGAACAAGGTCGTTGATTACTATTC, the PBM binding z-score came out at 0.606.
CGTCCAAGGTCAAGGCCAGTGAAAGAGACTCGAA showed a PBM binding z-score of 0.0458.
On the same count and under the same terms, then ATCTCTGGGTAAGACTCAGTTCAGTGAAGAACGC, with 0.661; and GCTAGTTGGTCAGTAAAAGGACACACACCGGTCG, with 0.849.
As to CCGACTGGGCCAAAAAGGTCATTGATGCCGATAA, the PBM binding z-score turned out to be 0.897.
TAGCCTAGGTCATTCAGGGGCCAGGATAGAAAGC registered a PBM binding z-score of -0.579.
In the case of GCGACTGGGGCAGCAGCAGGTTACCATAACTTAA, the PBM binding z-score is -0.8.
